# In the supplement of paper PMC4022240:
# ± gives the standard deviation.
# T1: HaloTag-ATRX ADD domain (163-292)
# T1 chain: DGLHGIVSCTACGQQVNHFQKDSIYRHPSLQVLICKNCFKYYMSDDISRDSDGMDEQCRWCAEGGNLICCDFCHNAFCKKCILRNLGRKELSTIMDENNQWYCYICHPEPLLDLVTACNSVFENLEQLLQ
# Experiments:
# Experiment in all cases: peptide microarray binding signal (635 nm), min-max normalized on array (fraction of array maximum); higher = stronger binding
# [1] = biological target: T1, HaloTag-ATRX ADD domain (163-292)
# How it was run: (§1)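 Arrays carried histone 13-mer peptide–cellulose conjugates printed in triplicate on nitrocellulose alongside a Cy3 tracer. After overnight blocking at 4°C, they were incubated for 1 h at 4°C with biotin-labelled HaloTag reader fusions (10 nM to 1 μM) plus streptavidin-Alexa Fluor 647, or with rabbit histone antibodies (1:10,000 to 1:2,000) plus anti-rabbit Alexa 647. Scanning on an Axon GenePix 4000B used 635 nm for signal and 532 nm for misprints. The binding signal reported is each triplicate's mean spot intensity after per-library min-max scaling.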
# [2] = biological target: HaloTag-ING2 PHD (mouse Ing2 200-280)
# How it was run: as §1
# [3] = biological target: anti-H3K4me3 antibody ab8580
# How it was run: as §1
# [4] = biological target: anti-H3K9me3 antibody ab8898
# How it was run: as §1
# [5] = peptide region: H4 16-28, peptide modifications: H4R23cit, binder concentration: 1:2,000 dilution
# [6] = peptide region: H4 16-28, peptide modifications: H4R23cit, binder concentration: 1:10,000 dilution
# [7] = peptide region: H4 38-50, peptide modifications: H4K44ac, binder concentration: 1:2,000 dilution
# [8] = peptide region: H4 38-50, peptide modifications: H4K44ac, binder concentration: 1:10,000 dilution
# [9] = peptide region: H4 38-50, peptide modifications: H4K44me1, binder concentration: 1:2,000 dilution
# [10] = peptide region: H4 38-50, peptide modifications: H4K44me1, binder concentration: 1:10,000 dilution
# [11] = peptide region: H4 16-28, peptide modifications: H4R19me2s H4K20me2, binder concentration: 1:2,000 dilution
# [12] = peptide region: H4 16-28, peptide modifications: H4R19me2s H4K20me2, binder concentration: 1:10,000 dilution
# [13] = peptide region: H4 16-28, peptide modifications: H4R19me2s H4K20me3, binder concentration: 1:2,000 dilution
# [14] = peptide region: H4 16-28, peptide modifications: H4R19me2s H4K20me3, binder concentration: 1:10,000 dilution
binder,measurement,setting,value
KRHRKVLRDNIQG [H4 16-28 K R H R K V L Rcit D N I Q G],peptide microarray binding signal,"[1]; peptide region: H4 16-28, peptide modifications: H4R23cit, binder concentration: 50 nM",0.00241 ± 3.7e-05
same,peptide microarray binding signal,"[1]; peptide region: H4 16-28, peptide modifications: H4R23cit, binder concentration: 500 nM",0.00457 ± 0.00023
same,peptide microarray binding signal,"[2]; peptide region: H4 16-28, peptide modifications: H4R23cit, binder concentration: 10 nM",0.00597 ± 0.00064
same,peptide microarray binding signal,"[2]; peptide region: H4 16-28, peptide modifications: H4R23cit, binder concentration: 100 nM",0.00291 ± 0.00024
same,peptide microarray binding signal,[3]; [5],0.000925 ± 1.6e-05
same,peptide microarray binding signal,[3]; [6],0.002 ± 0.00019
same,peptide microarray binding signal,[4]; [5],0.000544 ± 6.6e-05
same,peptide microarray binding signal,[4]; [6],0.00115
ARRGGVKRISGLI [H4 38-50 A R R G G V Kac R I S G L I],peptide microarray binding signal,"[1]; peptide region: H4 38-50, peptide modifications: H4K44ac, binder concentration: 50 nM",0.00298 ± 0.00042
same,peptide microarray binding signal,"[1]; peptide region: H4 38-50, peptide modifications: H4K44ac, binder concentration: 500 nM",0.002238 ± 1.9e-05
same,peptide microarray binding signal,"[2]; peptide region: H4 38-50, peptide modifications: H4K44ac, binder concentration: 10 nM",0.00477 ± 0.00013
same,peptide microarray binding signal,"[2]; peptide region: H4 38-50, peptide modifications: H4K44ac, binder concentration: 100 nM",0.00751 ± 0.00045
same,peptide microarray binding signal,[3]; [7],0.00347 ± 0.0006
same,peptide microarray binding signal,[3]; [8],0.00251 ± 5.9e-05
same,peptide microarray binding signal,[4]; [7],0.00142 ± 3.6e-05
same,peptide microarray binding signal,[4]; [8],0.00138 ± 4.9e-05
ARRGGVKRISGLI [H4 38-50 A R R G G V Kme R I S G L I],peptide microarray binding signal,"[1]; peptide region: H4 38-50, peptide modifications: H4K44me1, binder concentration: 50 nM",0.00765 ± 0.00015
same,peptide microarray binding signal,"[1]; peptide region: H4 38-50, peptide modifications: H4K44me1, binder concentration: 500 nM",0.0147 ± 0.0013
same,peptide microarray binding signal,"[2]; peptide region: H4 38-50, peptide modifications: H4K44me1, binder concentration: 10 nM",0.01074 ± 8.4e-05
same,peptide microarray binding signal,"[2]; peptide region: H4 38-50, peptide modifications: H4K44me1, binder concentration: 100 nM",0.0234 ± 0.0011
same,peptide microarray binding signal,[3]; [9],0.00691 ± 0.00072
same,peptide microarray binding signal,[3]; [10],0.00719 ± 0.00029
same,peptide microarray binding signal,[4]; [9],0.00751 ± 0.0003
same,peptide microarray binding signal,[4]; [10],0.00703 ± 0.0019
KRHRKVLRDNIQG [H4 16-28 K R H Rme2s Kme2 V L R D N I Q G],peptide microarray binding signal,"[1]; peptide region: H4 16-28, peptide modifications: H4R19me2s H4K20me2, binder concentration: 50 nM",0.003511 ± 2.9e-05
same,peptide microarray binding signal,"[1]; peptide region: H4 16-28, peptide modifications: H4R19me2s H4K20me2, binder concentration: 500 nM",0.00548 ± 0.00047
same,peptide microarray binding signal,"[2]; peptide region: H4 16-28, peptide modifications: H4R19me2s H4K20me2, binder concentration: 10 nM",0.00937 ± 0.00061
same,peptide microarray binding signal,"[2]; peptide region: H4 16-28, peptide modifications: H4R19me2s H4K20me2, binder concentration: 100 nM",0.0138 ± 0.0027
same,peptide microarray binding signal,[3]; [11],0.00208 ± 0.0003
same,peptide microarray binding signal,[3]; [12],0.00325 ± 0.00014
same,peptide microarray binding signal,[4]; [11],0.000966 ± 0.00022
same,peptide microarray binding signal,[4]; [12],0.00225 ± 0.00011
KRHRKVLRDNIQG [H4 16-28 K R H Rme2s Kme3 V L R D N I Q G],peptide microarray binding signal,"[1]; peptide region: H4 16-28, peptide modifications: H4R19me2s H4K20me3, binder concentration: 50 nM",0.006019 ± 4.1e-05
same,peptide microarray binding signal,"[1]; peptide region: H4 16-28, peptide modifications: H4R19me2s H4K20me3, binder concentration: 500 nM",0.00524 ± 0.00012
same,peptide microarray binding signal,"[2]; peptide region: H4 16-28, peptide modifications: H4R19me2s H4K20me3, binder concentration: 10 nM",0.01444 ± 0.00013
same,peptide microarray binding signal,"[2]; peptide region: H4 16-28, peptide modifications: H4R19me2s H4K20me3, binder concentration: 100 nM",0.0125 ± 0.00075
same,peptide microarray binding signal,[3]; [13],0.0051 ± 0.00088
same,peptide microarray binding signal,[3]; [14],0.00451 ± 0.0013
same,peptide microarray binding signal,[4]; [13],0.00438 ± 0.0021
same,peptide microarray binding signal,[4]; [14],0.00663 ± 0.00022
